Experimental data published in PubChem BioAssay AID1726 (National Center for Advancing Translational Sciences (NCATS), 2009).
Inconclusive results are not listed. The source made the active and inactive calls. Calls come from the whole dose curve; as a rule, active = well fitted curve in the direction sought with a large enough effect; inconclusive = small, poorly fitted or top-dose-only effect, or effect the other way, or another doubt; inactive = no such curve, though single readings can be large or run the other way.

Molecular target: Epidermal growth factor receptor (Homo sapiens) (UniProt P00533)
Sequence (P00533 whole entry T790M/L858R, looked up): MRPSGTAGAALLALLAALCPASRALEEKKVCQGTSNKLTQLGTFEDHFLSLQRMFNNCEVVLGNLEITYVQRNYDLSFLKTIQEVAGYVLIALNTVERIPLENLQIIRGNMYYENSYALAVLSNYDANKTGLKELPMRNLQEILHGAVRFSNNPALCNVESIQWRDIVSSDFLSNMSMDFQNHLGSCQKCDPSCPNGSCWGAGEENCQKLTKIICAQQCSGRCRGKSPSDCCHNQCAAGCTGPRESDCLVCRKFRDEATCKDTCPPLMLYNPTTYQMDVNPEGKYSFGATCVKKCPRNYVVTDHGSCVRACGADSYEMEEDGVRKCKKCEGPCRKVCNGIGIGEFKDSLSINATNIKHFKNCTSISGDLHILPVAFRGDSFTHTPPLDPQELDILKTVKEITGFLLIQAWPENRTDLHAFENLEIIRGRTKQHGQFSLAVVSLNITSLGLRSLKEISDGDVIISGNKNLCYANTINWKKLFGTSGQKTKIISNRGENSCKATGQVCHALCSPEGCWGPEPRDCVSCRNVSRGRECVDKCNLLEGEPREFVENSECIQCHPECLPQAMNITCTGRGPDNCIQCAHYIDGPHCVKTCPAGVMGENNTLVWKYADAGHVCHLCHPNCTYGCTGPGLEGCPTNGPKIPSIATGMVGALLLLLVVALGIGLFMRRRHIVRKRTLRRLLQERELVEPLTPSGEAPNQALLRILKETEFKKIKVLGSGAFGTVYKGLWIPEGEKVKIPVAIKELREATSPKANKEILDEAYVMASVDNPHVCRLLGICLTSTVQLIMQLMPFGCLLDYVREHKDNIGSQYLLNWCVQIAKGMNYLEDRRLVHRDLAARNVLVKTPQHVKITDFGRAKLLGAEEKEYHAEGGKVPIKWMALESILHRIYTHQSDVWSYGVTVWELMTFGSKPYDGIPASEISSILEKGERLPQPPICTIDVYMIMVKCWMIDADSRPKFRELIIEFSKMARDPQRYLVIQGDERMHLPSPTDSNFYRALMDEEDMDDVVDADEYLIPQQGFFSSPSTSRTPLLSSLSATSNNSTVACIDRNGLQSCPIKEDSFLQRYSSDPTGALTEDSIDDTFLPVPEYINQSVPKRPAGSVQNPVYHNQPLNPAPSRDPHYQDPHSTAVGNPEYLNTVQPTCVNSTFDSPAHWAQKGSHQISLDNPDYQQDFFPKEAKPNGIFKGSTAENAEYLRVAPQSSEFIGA
Test: Assay for Inhibitors of the ERK Signaling Pathway using a Homogeneous Screening Assay: EGFR T790M/L858R Kinase Inhibition
Source text: qHTS Assay for Inhibitors of the ERK Signaling Pathway using a Homogeneous Screening Assay
NIH Chemical Genomics Center [NCGC]
NIH Molecular Libraries Screening Centers Network [MLSCN]
Assay Submitter (PI): Dr. Wei Zheng, NCGC/NIH
The Ras/extracellular-signal-regulated kinase (ERK) mitogen activated protein (MAP) kinase signaling pathway (ERK1/2 cascade) plays is a key role in transmitting signals from the cell surface to the nucleus (Nishida and Gotoh 1993; Chang and Karin, 2001). The cascade is initiated by the small G-protein Ras, which recruits Raf […], where activation occurs. Alternatively, this pathway can be activated by elevating intracellular cAMP.
Activation of the ERK pathway is essential in increased cell division and cell survival. Sustained and constitutive activation of the ERK pathway, however, has been linked to uncontrolled cell proliferation, increased cell survival, and tumor progression. Thus, the ERK has been as an attractive target for cancer chemotherapy in the past few years (Sebolt-Leopold and Herrera, 2004). […]
The HTRF kinase assay (components supplied as kit by Cisbio) was chosen for the EGFR and EGFR mutant enzyme assays that applied the time resolved fluorescence resonance energy transfer (TR-FRET) principle. […]

Structure (SMILES)	outcome
Cc1nc2c(=O)n(C)c(=O)nc-2n(C)n1	inactive
CN1CCN(c2cccc3c2C(=O)c2ccccc2C3=O)CC1	inactive
